# Values joined by “and” are separate entries in the source; they are usually repeats but may differ in a detail not shown here. Equal entries are not always repeated. Active and inactive are the calls of the source.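 Rule for the calls, unless noted: active = compounds giving at least 50% inhibition in the cell-based MKP-3 phosphatase rescue imaging test; inactive = the rest.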
# Columns and labels:
# [1] = inhibitors of TNFa-induced NFkB p65 translocation, primary screen, imaging, HUVEC, MLSMR starter and 10KST1 sets (AID 438;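 active = inhibition above 20% together with a positive visual image hit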;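 note: compound added about 3h40 before a 20 min TNFalpha stimulation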;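 for inhibition: signal is the nuclear over cytoplasmic p65 intensity ratio per well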); conditions: HUVEC TNFa-induced p65 nuclear translocation; cell count: measured here: nuclei count (cytotoxicity indicator), at 2.08 µM; inhibition: at 2 µM, stronger effect = higher value, 0% TNFa-plus-vehicle, 100% no-TNFa wells
# [2] = inhibitors of mutant huntingtin aggregation, primary screen, imaging, exon1htt(103Q)mCFP cells, high-content imaging (AID 483;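 active = visual image review flags a hit and inhibition of aggregation exceeds 20%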;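 note: compound exposure lasted 3 days before fixation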;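 for nuclei count: percent of the per-plate median nuclei count of sample wells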); conditions: exon1htt(103Q)mCFP cell line, aggregate imaging, at 2 µM; inhibition of aggregation: stronger effect = higher value; nuclei count: measured here: cell count, toxicity
# [3] = inhibitors of E-selectin induction by TNFa, primary screen, imaging, HUVEC, immunofluorescence, MLSMR starter and 10KST1 sets (AID 487;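 active = visually confirmed hit in the image check and inhibition above 20%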;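 for inhibition: signal is fraction of cell area covered by stained E-selectin grains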;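 for nuclei count: 100% = median nuclei count of all wells on the same plate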); conditions: HUVEC TNFalpha-induced E-selectin immunofluorescence imaging, at 2 µM; inhibition: stronger effect = higher value; nuclei count: measured here: cell number, toxicity
# [4] = DUSP6 inhibitors restoring Erk phosphorylation by chemical complementation, primary imaging in DUSP6-transfected HeLa (AID 609); conditions: HeLa MKP-3 transfected, phospho-Erk imaging KS statistic, at 10 µM, cells stimulated with TPA for 15 min;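 for inhibition: phospho-Erk level distribution per well compared with pooled transfected vehicle control wells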
# [5] = target: Dual specificity protein phosphatase 6 (Homo sapiens) (UniProt Q16828); assay: as above; conditions: HeLa MKP-3 transfected, phospho-Erk imaging KS statistic; at 10 µM; stronger effect = higher value; cells stimulated with TPA for 15 min
# [6] = target: Voltage-gated potassium channel subunit beta-2 (Rattus norvegicus) (UniProt P62483); assay: KvBeta enzyme negative modulators, primary screen, biochemical, NADPH fluorescence (AID 622;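 active = fluorescence slope higher than the sample average by over 3 SD, cut at about -0.22 in these data, passing the limit was not always enough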;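 note: slope of raw intensity against log time taken from 70 to 1610 s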); conditions: recombinant KvBeta, 4-cyanobenzaldehyde reduction, at 10 µM, stronger effect = higher value
# [7] = target: Voltage-gated potassium channel subunit beta-2 (Rattus norvegicus) (UniProt P62483); assay: KvBeta positive modulators, primary screen, biochemical, NADPH fluorescence (AID 623;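 active = NADPH fluorescence slope more negative than the mean of all samples by about 3 SD, 99.7% confidence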;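 note: fluorescence intensity change per second fitted from 20 to 320 s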); conditions: Recombinant KvBeta, NADPH fluorescence decrease slope, 10 min; at 10 µM; stronger effect = lower value
# [8] = target: Alpha-2C adrenergic receptor (Homo sapiens) (UniProt P18825); assay: modulators of alpha2C/GIRK thallium flux, primary screen, cell-based, HEK293 alpha2C/GIRK1/2 (AID 624;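 active = fluorescence slope after compound addition differing from the mean of all screened samples at 99.7% confidence, in either direction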;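 note: slope of fluorescence ratio to pre-addition baseline per second over 15 to 24 s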); conditions: thallium flux BTC fluorescence, at 10 µM, actives lie on both sides
# [9] = inhibitors of larval lipid processing in zebrafish, primary screen, whole organism, PED6 fluorescence, gall bladder and intestine (AID 686;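 active = a full or partial loss of lipid-probe fluorescence in the fish gall bladder, intestine or both, judged by eye; inactive = no fluorescence loss, or compound toxic to the fish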;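 note: larvae 5 to 7 days old with five fish per well; signal comes from phospholipase A2 cleavage of quenched PED6 carried via bile; overnight exposure to compound and PED6 before scoring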); conditions: Zebrafish larvae PED6 lipid processing, fluorescence scoring; screened at 20 µM (by protocol)
# [10] = inhibitors of Chlamydomonas gravitaxis, primary screen, whole organism, Chlamydomonas reinhardtii, WT vs cilia-less mutant, absorbance, 96-well (AID 463189;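 active = inhibition at or above 50% relative to wild type and mutant plate controls; inactive = inhibition below 50%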;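 note: 0% = wild type cc124 cells in DMSO and 100% = ciliumless bld1 mutant cells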); conditions: OD600 absorbance, 2 days, at 10 µM, stronger effect = higher value
# [11] = inhibitors of Sendai virus-induced IRF3 signaling, primary screen, TLR/RLR signaling modifier project, cell-based, Sendai virus stimulus, luciferase, 10K MLSCN set (AID 602276;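 active = inhibition at or above 50% at 10 µM; inactive = inhibition below 50%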;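 note: firefly luciferase from ISG56 promoter only with Renilla not read in this screen; 0% = Sendai virus plus DMSO and 100% = medium plus DMSO without virus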); conditions: HEK293 RL24 IRF3 luciferase reporter, at 10 µM, stronger effect = higher value
# [12] = inhibitors of poly I:C-induced TLR3 signaling, primary screen, cell-based, poly I:C stimulus, luciferase, 10K MLSCN set (AID 602277;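 active = inhibition of the reporter signal at or above 50%; inactive = inhibition below 50%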); conditions: HEK293-TLR3 RL24 IRF3 luciferase reporter, at 10 µM, stronger effect = higher value
# [13] = measured here: cell density z-score
# [14] = measured here: nuclear c-Myc green intensity z-score
# [15] = measured here: nuclear pErk red intensity z-score, stronger effect = higher value
# Sequence of Dual specificity protein phosphatase 6 (Homo sapiens) (Q16828 whole entry, looked up): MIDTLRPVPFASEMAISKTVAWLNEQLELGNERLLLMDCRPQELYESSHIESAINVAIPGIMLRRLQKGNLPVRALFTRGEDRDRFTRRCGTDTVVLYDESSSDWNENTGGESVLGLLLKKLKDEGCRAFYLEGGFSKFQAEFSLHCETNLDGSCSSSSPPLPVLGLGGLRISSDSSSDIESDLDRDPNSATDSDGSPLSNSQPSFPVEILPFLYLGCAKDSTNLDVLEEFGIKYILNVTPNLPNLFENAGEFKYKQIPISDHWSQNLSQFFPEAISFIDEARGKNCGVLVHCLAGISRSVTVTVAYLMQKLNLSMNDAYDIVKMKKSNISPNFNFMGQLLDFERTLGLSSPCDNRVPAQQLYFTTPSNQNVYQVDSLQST
# Sequence of Alpha-2C adrenergic receptor (Homo sapiens) (P18825 whole entry, looked up): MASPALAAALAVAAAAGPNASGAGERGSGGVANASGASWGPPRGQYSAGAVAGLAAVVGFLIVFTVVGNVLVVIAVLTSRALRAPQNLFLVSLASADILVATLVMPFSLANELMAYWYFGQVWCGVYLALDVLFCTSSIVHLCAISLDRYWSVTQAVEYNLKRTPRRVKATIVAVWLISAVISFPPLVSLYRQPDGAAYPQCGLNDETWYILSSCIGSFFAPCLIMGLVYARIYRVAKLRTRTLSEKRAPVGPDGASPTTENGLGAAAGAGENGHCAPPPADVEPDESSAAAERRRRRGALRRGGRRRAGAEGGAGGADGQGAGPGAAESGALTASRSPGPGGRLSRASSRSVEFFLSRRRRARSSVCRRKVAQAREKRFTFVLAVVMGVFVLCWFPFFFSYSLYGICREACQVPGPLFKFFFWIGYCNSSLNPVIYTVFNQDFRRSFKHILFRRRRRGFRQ
# Sequence of Voltage-gated potassium channel subunit beta-2 (Rattus norvegicus) (P62483 whole entry, looked up): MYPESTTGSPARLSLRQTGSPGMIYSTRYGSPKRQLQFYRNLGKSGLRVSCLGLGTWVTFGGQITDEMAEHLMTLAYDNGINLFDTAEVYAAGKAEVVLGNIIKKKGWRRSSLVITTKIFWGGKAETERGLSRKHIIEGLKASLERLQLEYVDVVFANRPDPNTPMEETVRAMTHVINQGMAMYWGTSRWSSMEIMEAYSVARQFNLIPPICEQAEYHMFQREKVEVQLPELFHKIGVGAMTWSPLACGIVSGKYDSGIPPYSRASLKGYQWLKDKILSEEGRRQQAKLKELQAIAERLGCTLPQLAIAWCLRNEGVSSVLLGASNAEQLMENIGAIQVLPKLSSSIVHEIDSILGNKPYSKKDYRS
Structure (SMILES),cell count [1],inhibition [1],inhibition of aggregation [2],nuclei count [2] [%],inhibition [3],nuclei count [3],"z-score [4, 13]","z-score [4, 14]","z-score [4, 15]",inhibition [5],fluorescence slope [6],NADPH fluorescence slope [7],slope [8],outcome [9],inhibition [10],inhibition [11],inhibition [12]
CC1CCc2cc(F)cc3c(O)c(C(=O)Nc4cnccn4)c(=O)n1c23 (stereo not given),457,-7.7% (inactive),3.8% (inactive),99.3,-40.6% (inactive),99.4%,0.762,0.74,0.103,17.5% (inactive),-0.351 (inactive),2e-05 (inactive),0.0057 (inactive),inactive,-9.12% (inactive),13.2% (inactive),21.7% (inactive)
COc1cccc(-c2nnc3sc(-c4ccc(C)cc4)nn23)c1,634,3.3% (inactive),11.6% (inactive),77.9,-24.2% (inactive),121%,-0.746,-0.965,1.01,-4.27% (inactive),-0.414 (inactive),-0.000137 (inactive),0.00537 (inactive),inactive,5.03% (inactive),2.84% (inactive),34.9% (inactive)
COc1cc(/C=N/n2c(C)nnc2C)cc(OC)c1OC,454,-5.9% (inactive),3.2% (inactive),109,-27.1% (inactive),92.1%,0.126,-0.553,-1.17,-1.75% (inactive),-0.395 (inactive),-3.1e-06 (inactive),0.00638 (inactive),inactive,23.6% (inactive),14% (inactive),13.7% (inactive)
CC1(C)Cc2c(sc3c2C2=NCCN2C=N3)CS1,632,-2.6% (inactive),-1.3% (inactive),109,-26.4% (inactive),138%,1.38,0.227,-1.08,11.3% (inactive),-0.487 (inactive),-0.000119 (inactive),0.00445 (inactive),inactive,-8.31% (inactive),0.61% (inactive),4.84% (inactive)
Cn1ccnc1SCCC#N,569,-2.2% (inactive),-3.9% (inactive),110,-10.9% (inactive),116%,-0.727,0.913,-1.8,6.04% (inactive),-0.51 (inactive),-0.000118 (inactive),0.00562 (inactive),inactive,3.16% (inactive),5.13% (inactive),14.1% (inactive)
CCN(CCCc1ccccc1)CCCc1ccccc1,633,-10.9% (inactive),-6.3% (inactive),95.6,-92.8% (inactive),132%,-0.00243,0.557,-0.117,9.37% (inactive),-0.514 (inactive),-3.6e-06 (inactive),0.00419 (inactive),inactive,128% (active),16.6% (inactive),29.6% (inactive)
COc1cccc(-c2nnc3sc(C4CCCCC4)nn23)c1,569,-0.9% (inactive),42.2% (active),66.9,-37.4% (inactive),130%,0.451,0.807,-1.36,-13.3% (inactive),-0.418 (inactive),-0.000116 (inactive),0.00489 (inactive),inactive,112% (active),28.7% (inactive),10.1% (inactive)
CCCCn1cnc2c(c1=O)c1nc3ccccc3nc1n2Cc1ccc2c(c1)OCO2,588,-2% (inactive),-18.6% (inactive),101,-78% (inactive),129%,0.775,-1.04,-0.0661,-4.7% (inactive),-0.159 (inactive),1.1e-05 (inactive),0.00729 (inactive),inactive,10.8% (inactive),7.61% (inactive),1.84% (inactive)
C[C@]12CC[C@@H]3c4ccc(O)cc4C(=O)C[C@H]3[C@@H]1CC[C@@H]2O,575,-1.5% (inactive),12.4% (inactive),79.9,-48.8% (inactive),123%,0.0524,0.457,1.93,10.2% (inactive),-0.47 (inactive),-7.3e-05 (inactive),0.00515 (inactive),inactive,-6.24% (inactive),-0.554% (inactive),18.4% (inactive)
Cc1cc(C)c(C#N)c(SCc2[nH]nc3c2C(c2ccccc2)C(C#N)=C(N)O3)n1 (stereo not given),633,-7.7% (inactive),5.8% (inactive),104,-6.9% (inactive),114%,0.152,-0.343,0.203,-7.28% (inactive),-0.571 (inactive),2.5e-06 (inactive),0.00484 (inactive),inactive,31.6% (inactive),12.1% (inactive),20.3% (inactive)
Nc1nc(Cl)nc2c1ncn2[C@H]1C[C@H](O)[C@@H](CO)O1,522 and 557,-10.7% (inactive) and -11.5% (inactive),-36.7% (inactive),10,-143% (inactive) and -17% (inactive),133% and 106%,1.67 and -3.27,-1.09 and -0.338,-0.372 and -0.606,7.39% (inactive) and -2.46% (inactive),-0.46 (inactive) and -0.431 (inactive),-2e-05 (inactive) and -2.2e-05 (inactive),0.00559 (inactive) and 0.00513 (inactive),inactive,18.6% (inactive) and -15.6% (inactive),12.3% (inactive) and 18.7% (inactive),41.2% (inactive) and 27.6% (inactive)
CC(C)Cc1nc(N2CCN(C(=O)c3ccco3)CC2)c(C#N)c2c1CCC2,615,2% (inactive),-13.4% (inactive),106,-37.8% (inactive),116%,0.33,2.04,-0.551,-1.75% (inactive),-0.498 (inactive),-7e-05 (inactive),0.00426 (inactive),inactive,-2% (inactive),10.7% (inactive),12.6% (inactive)
CO[C@H]1C=CO[C@@]2(C)Oc3c(C)c(O)c4c(O)c(c(C=NN5CCN(C)CC5)c(O)c4c3C2=O)NC(=O)C(C)=CC=C[C@H](C)[C@H](O)[C@@H](C)[C@@H](O)[C@@H](C)[C@H](OC(C)=O)[C@@H]1C,652,-3.9% (inactive),-21% (inactive),108,-93.2% (inactive),125%,-0.406,1.71,0.381,13.3% (inactive),-0.556 (inactive),4.3e-06 (inactive),0.00466 (inactive),inactive,10.8% (inactive),33.7% (inactive),49.7% (inactive)
NC(=O)c1cc(-c2ccccc2)nc(Oc2ccccc2)n1,472,-18.1% (inactive),8.5% (inactive),99,-13.2% (inactive),109%,-0.736,-0.523,0.468,6.51% (inactive),-0.53 (inactive),-8.3e-05 (inactive),0.00808 (inactive),inactive,-1.45% (inactive),13.4% (inactive),1.65% (inactive)
CN1CCCN=C1COC(=O)C(O)(c1ccccc1)C1CCCCC1 (stereo not given),703,-0.1% (inactive),15.9% (inactive),107,-113% (inactive),127%,-0.149,-0.804,0.222,3.45% (inactive),-0.497 (inactive),-1.3e-05 (inactive),0.00478 (inactive),inactive,-8.88% (inactive),19.2% (inactive),50.5% (active)
COC(=O)CSc1nc2sc3c(c2c(=O)n1C1CCCCC1)CCN(C)C3,390,-4.4% (inactive),-16% (inactive),102,-127% (inactive),140%,-0.811,-0.963,1.03,-8.59% (inactive),-0.289 (inactive),2e-05 (inactive),0.00385 (inactive),inactive,14.6% (inactive),15.7% (inactive),38.9% (inactive)
COc1cccc(Cn2c(OCC3CCCO3)nc3c2c(=O)n(C)c(=O)n3C)c1 (stereo not given),411,-13.3% (inactive),1.3% (inactive),104,-83.9% (inactive),153%,-0.111,0.171,0.516,-7.28% (inactive),-0.377 (inactive),-2.5e-05 (inactive),0.00528 (inactive),inactive,0.777% (inactive),17.3% (inactive),17.8% (inactive)
O=C(COc1ccccc1)Nc1ccc(-c2nnc(-c3ccco3)o2)cc1,458,-4.3% (inactive),7.5% (inactive),101,-252% (inactive),102%,-2.58,1.43,-0.658,3.97% (inactive),-0.499 (inactive),-2.1e-05 (inactive),0.00796 (inactive),inactive,-15.4% (inactive),-55.4% (inactive),-103% (inactive)
CCCC(CCC)C(=O)OC1C[C@H]2CC[C@@H](C1)[N+]2(C)C (stereo not given in full),587,-4.2% (inactive),35.6% (inactive),88.1,-72.6% (inactive),132%,0.0581,0.732,-0.0735,9.37% (inactive),-0.488 (inactive),-5e-05 (inactive),0.0052 (inactive),inactive,17.7% (inactive),18.2% (inactive),42.2% (inactive)
CN1CC=C2C(C#N)=C(N)C(C#N)(C#N)[C@H](c3cccc(Cl)c3)C2C1 (stereo not given in full),642,-6% (inactive),-38.1% (inactive),98.3,-18.6% (inactive),125%,0.015,5.62,0.205,71% (inactive),-0.368 (inactive),-4.7e-05 (inactive),0.00551 (inactive),inactive,5.27% (inactive),13.6% (inactive),24.1% (inactive)

# Reference: PubChem BioAssay
